Source: PubChem
Shown is part of a subset that was picked to be rich in hits.
Sa growth 42C – S. aureus growth inhibition at 42 and 30 °C, primary screen, LtaS inhibitor project, RN4220, two temperatures. OD600, 20 h, 42 °C; stronger effect = lower value. 170,000 tested, 0.53% active. AID 720641, 2013. relative growth, % (concentration not given with the values);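 active = relative growth at most 50% at the other temperature and 20+ points below 30 °C, or under 10% at both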
Sa helicase inh – inhibitors of S. aureus replicative helicase, primary screen, biochemical, fluorescence unwinding readout. purified S. aureus helicase, fluorescence unwinding assay. replicative DNA helicase (DnaC/DnaB), Staphylococcus aureus. inhibition, % (test concentration not listed). AID 485395, 2010. 120,000 tested, 0.05% active; in the data active = inhibition above about 25%, passing the limit was not always enough
Hits are given with their value; i = inactive; nt = not tested or not shown.

SMILES | Sa growth 42C | Sa helicase inh
O=C(NCCc1nnc2ccc(SCC(=O)N3CCc4ccccc43)nn12)c1ccccc1 | i | i
Cc1oc2cc(O)cc(C)c2c(=O)c1Oc1ccccc1 | nt | i
CCC1(c2cccc(OC(=O)Nc3ccc(OC(F)(F)F)cc3)c2)CCCCN(C)C1=O (stereo not given) | 4.2 | nt
N=C(N)SCc1cn(-c2ccccc2)nc1-c1ccc(Br)cc1 | 1.1 | i
NCc1cn(-c2ccccc2)nc1-c1ccccc1 | i | i
O=C(OC[C@@H]1CCCN2CCCCC12)c1ccccc1 (stereo not given in full) | i | i
O=C(Oc1ccc(Cl)cc1)c1cc(-c2ccc3c(c2)OCCO3)on1 | i | nt
O=C(Nc1ccc(Cl)c(Cl)c1)OCc1ccco1 | i | i
O=C(Oc1c(C(=O)c2ccccc2)sc2ccccc12)c1ccco1 | 1.7 | i
O=c1c2c(nc3cc(-c4ccccc4)[nH]n13)CCC2 | i | i
CC[C@H]1OC(=O)[C@H](C)[C@@H](O[C@H]2C[C@@](C)(OC)[C@@H](O)[C@H](C)O2)[C@H](C)[C@@H](O[C@@H]2O[C@H](C)C[C@H](N(C)C)[C@H]2O)[C@](C)(O)C[C@@H](C)CN(C)[C@H](C)[C@@H](O)[C@]1(C)O | -0.9 | nt
CCOc1ccc(NC(=S)NCCCn2ccnc2)cc1 | i | i
Cc1ccc(N2C(=O)c3ccccc3C2=O)cc1 | i | i
O=C(N[C@H](CO)[C@H](O)c1ccc([N+](=O)[O-])cc1)C(Cl)Cl | -0.1 | nt
O=C(N/N=C/c1sc(N2CCCCC2)nc1-c1cccs1)c1ccccc1 | i | i
Cc1ccc(Nc2cc(=O)[nH]c(=O)[nH]2)cc1C | 8.5 | nt
O=C1C2C=CC=CC2=NC(=S)[N+]1=Nc1c(O)[nH]c2ccccc12 (stereo not given) | 1.4 | i
CNS(=O)(=O)c1cccc(C(=O)NCCCN2CCCC2=O)c1 | i | i
CCOc1ccc(C(=O)C(C)OC(=O)c2cccc(-n3cnnn3)c2)cc1 (stereo not given) | i | i
c1ccc(-n2nnnc2SSc2nnnn2-c2ccccc2)cc1 | i | i
CCCCOc1ccc(C(=O)N2CCCCC2CCN2CCOCC2)cc1 (stereo not given) | i | nt
COc1ccc(C(=O)N2CCN(S(=O)(=O)c3ccccc3)CC2)cc1OC | i | i
NC(=O)/C=C/C(=O)Nc1ccccc1Cl | i | nt
Cc1ccc(-c2cc(-c3ccccc3)no2)c(O)c1 | i | i
Cc1ccc(-c2csc(-c3cccnc3)n2)cc1C | i | i
SMILES | Sa growth 42C | Sa helicase inh
Cc1cc(NC(=O)c2ccc3c(c2)S(=O)(=O)c2ccccc2C3=O)no1 | i | i
COc1ccc(CNc2cc(C)nc3ccc(OC)cc23)cc1 | i | i
CCn1cc(C(=O)O)c(=O)c2cc(F)c(N3CCNC(C)C3)c(F)c21 (stereo not given) | -0.6 | nt
Cc1oc2c(c1C(=O)N1CCCCC1)C(=O)c1ccccc1C2=O | i | i
COc1ccc(/C=C/C(=O)NCC(C)C)cc1OC | i | i
CC(Oc1ccc(F)cc1)C(=O)Nc1nc(-c2ccc(F)cc2)ns1 (stereo not given) | 2.3 | nt
CCN1CCN(c2ccc(NC(=O)c3cccc(Cl)c3Cl)cc2)CC1 | i | i
CS(=O)(=O)c1sc(C#N)c2c1C(=O)CCC2 | 0.4 | i
O=C(CCN1CCOCC1)c1ccc(Br)cc1 | -0.4 | i
O=c1[nH]nc(N2CCSCC2)[nH]1 | i | nt
Sc1nc2c(Cl)c(Cl)c(Cl)cc2o1 | -0.8 | i
CSc1nnc(-c2c[nH]c3ccccc23)n1-c1ccc(F)cc1 | nt | i
COc1cc(C(=O)N2C3=C(CCCC3)C(=O)NC23CCCCC3)cc(OC)c1OC | i | i
COc1ccc(CNC(=O)Cn2cnc3ccccc32)cc1OC | i | 41.0
COc1ccc(C(c2cc3c(cc2O)OCO3)N2CCOCC2)cc1 (stereo not given) | 1.8 | i
Cn1c(N)c(C(=O)CN2CCN(S(=O)(=O)/C=C/c3ccccc3)CC2)c(=O)n(C)c1=O | i | i
CCOC(=O)c1sc(SC#N)c(C(=O)OCC)c1C | i | i
CCn1cc(C(=O)O)c(=O)c2cc(F)c(N3CCN(C(=S)NC)CC3)cc21 | i | i
O=C1C=CC(=O)N1CC1CCCO1 (stereo not given) | i | i
Cc1ccc(Nc2c(-c3ccc(O)cc3)nc3cccc(C)n23)cc1 | i | nt
Fc1ccc(Nc2nc3ccccc3nc2Nc2ccc(F)cc2)cc1 | -0.4 | i
COc1ccc(-c2nsc(NC(=O)C(C)Oc3ccc(Cl)c(C)c3)n2)cc1 (stereo not given) | i | nt
CCn1c(O)c(/C=C2\C=Nc3ccc(Br)cc32)c(=O)[nH]c1=O | i | i
O=C(Nc1cccc(C(=O)NC2CC2)c1)c1cccc(-n2cccc2)c1 | i | i
C=CCN(CC=C)Cn1nc(-c2c[nH]c3ccccc23)oc1=S | 43 | i
SMILES | Sa growth 42C | Sa helicase inh
O=C(c1ccco1)N1CCN(C(=O)c2sc3ccccc3c2Cl)CC1 | i | nt
CSc1c(C#N)c(N)nc(SCC(=O)c2ccccc2)c1C#N | i | nt
Cc1nnc(NC(=O)c2ccc(S(=O)(=O)N(CC(C)C)CC(C)C)cc2)o1 | 0.2 | i
Cc1cc(NC(C)c2ccccc2)n2c(nc3ccccc32)c1C#N (stereo not given) | i | i
O=S(=O)(c1ccc(NC2CCC(O)CC2)nc1)N1CCCC1 (stereo not given) | i | i
CCOC(=O)c1ccc(-c2ccc(C=C(C#N)C#N)o2)cc1 | i | i
CCCC1CC(c2csc(C)n2)CCO1 (stereo not given) | i | i
COc1ccc(-c2n[nH]c(=S)o2)cc1OC | i | i
Cc1ccc(CCNC(=O)C2CCC(Cn3c(=O)[nH]c4ccsc4c3=O)CC2)cc1 (stereo not given) | i | i
O=c1oc(-c2ccc(F)cc2)nc2scc(-c3cccs3)c12 | i | i
CCCCOc1ccc(C(=O)OCC2CCCN3CCCCC23)cc1OC (stereo not given) | 43 | i
CN(C)c1ccc(C(=S)N2CCN(c3ccccc3F)CC2)cc1 | i | i
CN(CC(=O)Nc1ncc(Cl)cc1Cl)Cc1ccc(Cl)cc1 | i | i
CCSC1=C(C#N)C2(CCCCC2)C(C#N)=C(N)N1 | i | i
N#C/C(=C\c1ccco1)c1ccc(Cl)cc1 | 49 | nt
COc1ccc(CCNC(=O)Cn2cnc3c(cnn3-c3ccccc3)c2=O)cc1OC | i | i
N#C/C(=C\c1ccco1)S(=O)(=O)c1ccc(Cl)cc1 | i | i
Cc1ccc(O)c(-c2cc(C(F)(F)F)no2)c1 | 0.2 | i
N#Cc1ccc(-c2ccccc2)nc1SCC(=O)O | nt | i
Cc1oc2c(c1C(N)=O)CCCC2 | i | i
O=C(O)Cc1nc2ccccc2s1 | -0.3 | i
CC1COc2c(N3CCN(C)CC3)c(F)cc3c(=O)c(C(=O)N4CCN(S(=O)(=O)c5ccccc5)CC4)cn1c23 (stereo not given) | i | i
CCOC(NC(=O)c1ccccc1)(C(F)(F)F)C(F)(F)F | i | nt
CCCCS(=O)(=O)c1oc(-c2ccc(F)cc2)nc1S(=O)(=O)c1ccccc1 | 1.6 | nt
COC(=O)c1cc(=O)n(-c2cc(Cl)cc(Cl)c2)[nH]1 | 13 | i
Cc1cccc(NC(=O)C2CCN(S(=O)(=O)c3ccc(F)cc3)CC2)c1C | i | nt
Cc1c(Cl)sn(-c2ccc(Cl)cc2)c1=O | -1.2 | i
